Assay results from ChEMBL document CHEMBL2218924, “A broad activity screen in support of a chemogenomic map for kinase signalling research and drug discovery” (Biochem J, 2013).

molecular target: Tyrosine-protein kinase Fyn (Homo sapiens) (UniProt P06241); details: at 1 µM
Sequence (P06241 2-537 limits assumed): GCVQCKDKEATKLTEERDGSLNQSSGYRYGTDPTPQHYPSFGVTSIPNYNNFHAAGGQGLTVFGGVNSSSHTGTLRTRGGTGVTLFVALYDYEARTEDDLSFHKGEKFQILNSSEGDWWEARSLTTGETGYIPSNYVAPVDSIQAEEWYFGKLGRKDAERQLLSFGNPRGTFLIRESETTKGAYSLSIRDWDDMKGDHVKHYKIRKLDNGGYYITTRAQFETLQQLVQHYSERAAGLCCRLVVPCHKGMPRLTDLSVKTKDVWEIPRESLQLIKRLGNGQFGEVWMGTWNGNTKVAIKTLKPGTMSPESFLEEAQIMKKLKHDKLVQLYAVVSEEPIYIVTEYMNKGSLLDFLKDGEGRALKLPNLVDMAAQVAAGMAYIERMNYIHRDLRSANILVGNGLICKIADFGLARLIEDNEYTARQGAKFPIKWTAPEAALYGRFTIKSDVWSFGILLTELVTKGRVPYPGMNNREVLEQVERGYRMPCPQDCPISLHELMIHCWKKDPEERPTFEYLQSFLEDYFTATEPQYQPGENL

Q: How did the residual activity turn out when `O=c1cc(-c2cccc3c2Sc2ccccc2S3)oc(N2CCOCC2)c1` was run?
A: 91%

Q: For `O=C(Nc1cccc(Nc2nccc(Nc3cccc(C(F)(F)F)c3)n2)c1)C1CC1`, which residual activity is on record?
A: 47%

Q: How did the residual activity turn out when `CCN(CC)CCCCN1c2ccccc2Oc2ccc(Cl)cc21` was run?
A: 102%

Q: How did the residual activity turn out when `Nc1cccc(-c2cc3c(Oc4cccc(O)c4)ncnc3[nH]2)c1` was run?
A: 0%

Q: Which residual activity does the source give for `COc1ccc(OC)c2c(=S)c3ccccc3[nH]c12` here?
A: 83%

Q: Which residual activity does the source give for `COc1cccc(-c2cc(=O)c3ccccc3o2)c1N` here?
A: 93%

Q: `CNc1cc2c(Nc3cccc(Br)c3)ncnc2cn1` was tested. Which residual activity did it give?
A: 57%

Q: Which residual activity does the source give for `CC(C)n1cnc2/c(=N/c3cccc(Cl)c3)nc(NCCO)[nH]c21` here?
A: 21%

Q: With `CN(C)c1ccc(/C=C2\C(=O)Nc3ccccc32)cc1` as the molecule, how does the residual activity read?
A: 83%

Q: `N#C/C(=C(\N)Sc1ccc(N)cc1)c1ccccc1C(F)(F)F` was tested. Which residual activity did it give?
A: 71%

Q: With `O=C1Nc2cc(Br)ccc2/C1=C1/Nc2ccccc2/C1=N\O` as the molecule, how does the residual activity read?
A: 1%

Q: `Ic1cccc(CSc2nnc(-c3ccncc3)o2)c1` was tested. Which residual activity did it give?
A: 71%

Q: How did the residual activity turn out when `O=C1NC(=O)c2cc(Nc3ccc(F)cc3)c(Nc3ccc(F)cc3)cc21` was run?
A: 68%

Q: Which residual activity does the source give for `O=C1c2ccccc2-[n+]2ccc3c([nH]c4ccccc43)c21` here?
A: 77%

Q: For `COc1ccc(S(=O)(=O)N(CCO)c2ccccc2CN(C)C/C=C/c2ccc(Cl)cc2)cc1`, which residual activity is on record?
A: 73%

Q: With `O=C1NC(=O)/C(=C\c2ccc3nccnc3c2)S1` as the molecule, how does the residual activity read?
A: 83%

Q: With `Oc1ccc(Nc2nc(-c3ccc(Cl)cc3)cs2)cc1` as the molecule, how does the residual activity read?
A: 87%

Q: With `O=C1NC(=O)c2c1c1c3ccccc3[nH]c1c1[nH]c3cc(Br)ccc3c21` as the molecule, how does the residual activity read?
A: 85%

Q: `Oc1c2ccccc2c2c3c(cccc13)N=N2` was tested. Which residual activity did it give?
A: 60%

molecular target: Tyrosine-protein kinase Fyn (Homo sapiens) (UniProt P06241); details: at 10 µM

Q: `CC(=O)O/N=C1\C(=C2\C(=O)Nc3cc(Br)ccc32)Nc2ccccc21` was tested. Which residual activity did it give?
A: 0%

Q: How did the residual activity turn out when `Oc1n[nH]c2nnc(-c3c(-c4ccccc4)nn4ccccc34)cc12` was run?
A: 77%

Q: With `Cn1cnc2cc3c(Nc4cccc(Br)c4)ncnc3cc21` as the molecule, how does the residual activity read?
A: 34%

Q: For `O=C(O)c1ccc2c3c1cccc3c(=O)n1c3ccccc3nc21`, which residual activity is on record?
A: 59%

Q: How did the residual activity turn out when `Nc1nc(Nc2ccc(S(N)(=O)=O)cc2)nn1C(=S)Nc1c(F)cccc1F` was run?
A: -1%

Q: With `CCC(=O)Nc1ccc2ncnc(Nc3cccc(Br)c3)c2c1` as the molecule, how does the residual activity read?
A: 67%

Q: `CO[C@H]1C[C@@H]2CC[C@@H](C)[C@@](O)(O2)C(=O)C(=O)N2CCCC[C@H]2C(=O)O[C@H]([C@H](C)C[C@@H]2CC[C@@H](O)[C@H](OC)C2)CC(=O)[C@H](C)/C=C(\C)[C@@H](O)[C@@H](OC)C(=O)[C@H](C)C[C@H](C)/C=C/C=C/C=C/1C` was tested. Which residual activity did it give?
A: 95%

Q: How did the residual activity turn out when `O=C1NC(=O)/C(=C/c2ccc3c(c2)OC(F)(F)O3)S1` was run?
A: 79%

Q: Which residual activity does the source give for `O=C1Nc2ccccc2/C1=C1/Nc2ccccc2/C1=N\OCCC(O)CO` (centres undefined) here?
A: 2%

Q: For `O=c1c2ccccc2[nH]c(=S)n1CCN1CCC(=C(c2ccc(F)cc2)c2ccc(F)cc2)CC1`, which residual activity is on record?
A: 46%

Q: With `CC(C)n1cnc2c(NCc3ccccc3)nc(NCCCO)nc21` as the molecule, how does the residual activity read?
A: 1%

Q: How did the residual activity turn out when `Cc1nc2cc3nc(-c4cccs4)cnc3cc2n1C` was run?
A: 69%

Q: With `COc1cc2ncnc(Nc3ccc(O)c(Br)c3)c2cc1OC` as the molecule, how does the residual activity read?
A: 9%

Q: With `CCOc1cc2ncnc(Nc3cccc(Br)c3)c2cc1OCC` as the molecule, how does the residual activity read?
A: 4%

Q: Which residual activity does the source give for `Cn1cc(/C=C2\C(=O)Nc3ccc(S(N)(=O)=O)cc32)c2ccccc21` here?
A: 3%

Q: With `COc1ccc(CNc2nc(N(CCO)CCO)nc3c2ncn3C(C)C)cc1` as the molecule, how does the residual activity read?
A: 90%

Q: How did the residual activity turn out when `O=c1cc(-c2cccc3c2Sc2ccccc2S3)oc(N2CCOCC2)c1` was run?
A: 94%

Q: For `O=C(Nc1cccc(Nc2nccc(Nc3cccc(C(F)(F)F)c3)n2)c1)C1CC1`, which residual activity is on record?
A: 7%

Q: How did the residual activity turn out when `CCN(CC)CCCCN1c2ccccc2Oc2ccc(Cl)cc21` was run?
A: 108%

Q: `Nc1cccc(-c2cc3c(Oc4cccc(O)c4)ncnc3[nH]2)c1` was tested. Which residual activity did it give?
A: -2%

Q: How did the residual activity turn out when `COc1ccc(OC)c2c(=S)c3ccccc3[nH]c12` was run?
A: 90%

Q: With `COc1cccc(-c2cc(=O)c3ccccc3o2)c1N` as the molecule, how does the residual activity read?
A: 39%

Q: How did the residual activity turn out when `CNc1cc2c(Nc3cccc(Br)c3)ncnc2cn1` was run?
A: 16%

Q: For `CC(C)n1cnc2/c(=N/c3cccc(Cl)c3)nc(NCCO)[nH]c21`, which residual activity is on record?
A: 3%

Q: For `CN(C)c1ccc(/C=C2\C(=O)Nc3ccccc32)cc1`, which residual activity is on record?
A: 56%

Q: Which residual activity does the source give for `N#C/C(=C(\N)Sc1ccc(N)cc1)c1ccccc1C(F)(F)F` here?
A: 13%

Q: `O=C1Nc2cc(Br)ccc2/C1=C1/Nc2ccccc2/C1=N\O` was tested. Which residual activity did it give?
A: 2%

Q: `Ic1cccc(CSc2nnc(-c3ccncc3)o2)c1` was tested. Which residual activity did it give?
A: 84%

Q: `O=C1NC(=O)c2cc(Nc3ccc(F)cc3)c(Nc3ccc(F)cc3)cc21` was tested. Which residual activity did it give?
A: 50%

Q: With `O=C1c2ccccc2-[n+]2ccc3c([nH]c4ccccc43)c21` as the molecule, how does the residual activity read?
A: 76%

Q: `COc1ccc(S(=O)(=O)N(CCO)c2ccccc2CN(C)C/C=C/c2ccc(Cl)cc2)cc1` was tested. Which residual activity did it give?
A: 37%

Q: With `O=C1NC(=O)/C(=C\c2ccc3nccnc3c2)S1` as the molecule, how does the residual activity read?
A: 79%

Q: Which residual activity does the source give for `Oc1ccc(Nc2nc(-c3ccc(Cl)cc3)cs2)cc1` here?
A: 68%

Q: For `O=C1NC(=O)c2c1c1c3ccccc3[nH]c1c1[nH]c3cc(Br)ccc3c21`, which residual activity is on record?
A: 62%

Q: Which residual activity does the source give for `Oc1c2ccccc2c2c3c(cccc13)N=N2` here?
A: 47%
